Measured values taken from PubChem BioAssay (NCATS).
Inconclusive results are not listed. A call without a number means that no potency is given here. Calls of active or inactive are those of the source. Calls come from the whole dose curve; as a rule, active = well fitted curve in the direction sought with a large enough effect; inconclusive = small, poorly fitted or top-dose-only effect, or another doubt; inactive = no such curve, though single readings can be large; an effect the other way counts as inactive or inconclusive.

Experiments:
[1] = Cell Viability - LYMP2-006 (AID 978); note: series mostly up to about 92 µM; nearly all actives have a fitted effect of over 60% in size
In short: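 Human lymphoblastoid cells, 2500 per well, were preincubated 5 hr at 37 C, then exposed to compounds for 24 hr at 37 C in complete medium. Viability was read as intracellular ATP by CellTiter-Glo luminescence; AC50 from Hill-equation fits of qHTS concentration-response data.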

[2] = Cell Viability - LYMP2-008 (AID 980); note: nearly all actives have a fitted effect of over 60% in size
In short: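 Luminescent ATP read-out (CellTiter-Glo, 30 min RT) after 24 hr compound exposure at 37 C of human lymphoblastoid cells in complete medium. Decrease in ATP taken as cytotoxicity; AC50 derived by standard Hill fit of qHTS concentration-response data.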

[3] = Cell Viability - LYMP2-010 (AID 981); note: nearly all actives have a fitted effect of over 55% in size
In short: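 qHTS cytotoxicity, 1536-well: 2500 cells/well, 5 hr settle, 24 hr compound at 37 C, CellTiter-Glo 30 min RT, luminescence read. Decrease in ATP = toxicity; AC50 via standard Hill equation. Positive control tetraoctylammonium bromide.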

[4] = Cell Viability - LYMP2-012 (AID 982);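 note: cellular ATP by luciferase luminescence where a drop means cytotoxicity; cells exposed to compound for one day before reading; nearly all actives have a fitted effect of over 55% in size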
[5] = Cell Viability - LYMP2-014 (AID 983); note: series mostly up to about 92 µM; nearly all actives have a fitted effect of over 50% in size
In short: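 2500 cells/well, 5 hr 37 C; cpd 24 hr 37 C, complete medium; CellTiter-Glo 30 min RT, luminescence; ATP loss = toxicity; AC50 via Hill eqn; tetraoctylammonium bromide positive control.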

[6] = Cell Viability - LYMP2-020 (AID 986); note: nearly all actives have a fitted effect of over 55% in size; note: potency is the fitted concentration of half-maximal effect
In short: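 qHTS, 2500 cells/well; 5 hr then 24 hr compound exposure, 37 C; CellTiter-Glo luminescence after 30 min RT; ATP decrease taken as cytotoxicity; AC50 via Hill equation; tetraoctylammonium bromide positive control.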

[7] = Cell Viability - LYMP2-022 (AID 987); note: nearly all actives have a fitted effect of over 55% in size
In short: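 Luminescent ATP read-out (CellTiter-Glo, 30 min, RT) after 24 hr, 37 C compound exposure of 2500 human lymphoblastoid cells/well in complete medium. Cytotoxicity taken as concentration-dependent ATP loss; AC50 from standard Hill equation.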

[8] = Cell Viability - LYMP2-024 (AID 988); note: nearly all actives have a fitted effect of over 60% in size; note: potency is the fitted concentration of half-maximal effect
In short: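 ATP-based luminescence (CellTiter-Glo, 30 min RT) after 24 h compound exposure at 37 C of 2500 lymphoblastoid cells/well; decrease in ATP taken as cytotoxicity. qHTS concentration-response fitted to standard Hill equation for AC50.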

[9] = Cell Viability - LYMP2-026 (AID 989); note: nearly all actives have a fitted effect of over 50% in size
In short: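 qHTS cytotoxicity: 2500 cells/well, 5 hr 37 C, compound 24 hr 37 C, CellTiter-Glo 30 min RT, luminescence. Tetraoctylammonium bromide positive control. AC50 via standard Hill fit.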

[10] = target: Alpha-galactosidase A (Homo sapiens) (UniProt P06280); experiment: Counterscreen for Glucocerebrosidase Inhibitors: qHTS Assay for Human alpha-Galactosidase at pH 4.5 (AID 992)
In short: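 Citrate buffer pH 4.5, Tween-20 0.005%. Enzyme 2 nM, substrate 80 uM, 20 min RT. Stop pH 10. Fluorescence Ex 365/Em 440. AC50 by Hill fit.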

Chain of Alpha-galactosidase A (Homo sapiens) (P06280 whole entry, looked up): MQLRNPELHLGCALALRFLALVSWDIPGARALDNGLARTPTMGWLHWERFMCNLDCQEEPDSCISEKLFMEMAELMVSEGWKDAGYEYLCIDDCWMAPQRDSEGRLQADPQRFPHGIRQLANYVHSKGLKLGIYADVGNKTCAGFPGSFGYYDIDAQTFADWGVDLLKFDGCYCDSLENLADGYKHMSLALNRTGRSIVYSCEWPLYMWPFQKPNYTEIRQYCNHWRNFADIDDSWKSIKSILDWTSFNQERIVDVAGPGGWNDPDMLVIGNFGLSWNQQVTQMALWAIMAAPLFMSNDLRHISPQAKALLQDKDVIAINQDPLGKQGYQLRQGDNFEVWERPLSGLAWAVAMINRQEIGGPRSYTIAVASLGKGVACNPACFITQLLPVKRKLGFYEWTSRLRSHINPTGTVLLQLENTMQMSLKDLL

O=C(O)c1ccc(S(=O)(=O)N(Cl)Cl)cc1
outcome [1]: inactive | outcome [2]: inactive | outcome [3]: inactive | outcome [4]: inactive | outcome [5]: inactive | Potency [6]: inactive | outcome [7]: inactive | Potency [8]: inactive | outcome [9]: inactive

C=C[C@H]1CN2CC[C@H]1C[C@@H]2[C@@H](O)c1ccnc2ccc(OC)cc12
outcome [1]: inactive | outcome [2]: inactive | outcome [3]: inactive | outcome [4]: inactive | outcome [5]: inactive | Potency [6]: inactive | outcome [7]: inactive | Potency [8]: inactive | outcome [9]: inactive

COc1cc([C@H]2Oc3cc([C@H]4Oc5cc(O)cc(O)c5C(=O)[C@@H]4O)ccc3O[C@@H]2CO)ccc1O
outcome [1]: inactive | outcome [2]: inactive | outcome [3]: inactive | outcome [4]: inactive | outcome [5]: inactive | Potency [6]: inactive | outcome [7]: inactive | Potency [8]: inactive | outcome [9]: inactive

CCOc1ccccc1C(N)=O
outcome [1]: inactive | outcome [2]: inactive | outcome [3]: inactive | outcome [4]: inactive | outcome [5]: inactive | Potency [6]: inactive | outcome [7]: inactive | Potency [8]: inactive | outcome [9]: inactive

CN1CCC[C@@H]1CCO[C@](C)(c1ccccc1)c1ccc(Cl)cc1
outcome [10]: inactive

CN(C)CCC[C@@]1(c2ccc(F)cc2)OCc2cc(C#N)ccc21
outcome [10]: inactive

Oc1c(Cl)cc(Cl)c(Cl)c1Cc1c(O)c(Cl)cc(Cl)c1Cl
Potency [6]: 15.8 µM (active) | Potency [8]: 39.8 µM (active)

CCCCC(CC)COC(=O)c1ccc(N(C)C)cc1 (configuration not stated)
outcome [1]: inactive | outcome [2]: inactive | outcome [3]: inactive | outcome [4]: inactive | outcome [5]: inactive | Potency [6]: inactive | outcome [7]: inactive | Potency [8]: inactive | outcome [9]: inactive

COc1ccc(C(=O)c2ccccc2)c(O)c1
outcome [1]: inactive | outcome [2]: inactive | outcome [3]: inactive | outcome [4]: inactive | outcome [5]: inactive | Potency [6]: inactive | outcome [7]: inactive | Potency [8]: inactive | outcome [9]: inactive

C/C=C/c1ccc(O)c(OC)c1
outcome [1]: inactive | outcome [2]: inactive | outcome [3]: inactive | outcome [4]: inactive | outcome [5]: inactive | Potency [6]: inactive | outcome [7]: inactive | Potency [8]: inactive | outcome [9]: inactive

CCCN(CCC)S(=O)(=O)c1ccc(C(=O)O)cc1
outcome [1]: inactive | outcome [2]: inactive | outcome [3]: inactive | outcome [4]: inactive | outcome [5]: inactive | Potency [6]: inactive | outcome [7]: inactive | Potency [8]: inactive | outcome [9]: inactive

OC[C@H]1O[C@@H]2O[C@H]3[C@H](O)[C@@H](O)[C@@H](O[C@H]4[C@H](O)[C@@H](O)[C@@H](O[C@H]5[C@H](O)[C@@H](O)[C@@H](O[C@H]6[C@H](O)[C@@H](O)[C@@H](O[C@H]7[C@H](O)[C@@H](O)[C@@H](O[C@H]8[C@H](O)[C@@H](O)[C@@H](O[C@H]1[C@H](O)[C@H]2O)O[C@@H]8CO)O[C@@H]7CO)O[C@@H]6CO)O[C@@H]5CO)O[C@@H]4CO)O[C@@H]3CO
outcome [1]: inactive | outcome [2]: inactive | outcome [3]: inactive | outcome [4]: inactive | outcome [5]: inactive | Potency [6]: inactive | outcome [7]: inactive | Potency [8]: inactive | outcome [9]: inactive

NS(=O)(=O)Cc1noc2ccccc12
outcome [10]: inactive

NCCNc1cccc2ccccc12
outcome [1]: inactive | outcome [2]: inactive | outcome [3]: inactive | outcome [4]: inactive | outcome [5]: inactive | Potency [8]: inactive | outcome [9]: inactive

CCOc1ccc(NC(C)=O)cc1
outcome [1]: inactive | outcome [2]: inactive | outcome [3]: inactive | outcome [4]: inactive | outcome [5]: inactive | Potency [6]: inactive | outcome [7]: inactive | Potency [8]: inactive | outcome [9]: inactive

CC(C)(C)NC[C@H](O)COc1nsnc1N1CCOCC1
outcome [10]: inactive

NC(N)=NCc1cccc(I)c1
outcome [10]: inactive

NC(=O)c1ccccc1O
outcome [1]: inactive | outcome [2]: inactive | outcome [3]: inactive | outcome [4]: inactive | outcome [5]: inactive | Potency [6]: inactive | outcome [7]: inactive | Potency [8]: inactive | outcome [9]: inactive

COc1ccc(C(Cl)=C(c2ccc(OC)cc2)c2ccc(OC)cc2)cc1
outcome [1]: inactive | outcome [2]: inactive | outcome [3]: inactive | outcome [4]: inactive | outcome [5]: inactive | Potency [6]: inactive | outcome [7]: inactive | Potency [8]: inactive

CN=C(N)NCCC[C@H](N)C(=O)O
outcome [10]: inactive
